PubChem BioAssay
“And” between values parts separate entries of the source, which are not always exact repeats. Equal entries are not always repeated. The source made the active and inactive calls. Cut-off read from the data, not from the text of the source, unless noted: active = inhibition above about 80%; inactive = the rest.

Legend:
[1] = growth inhibition of BT084 medulloblastoma cells, cell-based, ICGC_MB145, cisplatin and BGB IC40 combos (AID 1671461); settings: drug combinations, stronger effect = higher value;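 note: cells exposed to drugs for 96 hours; 0% = vehicle DMSO and 100% = high DMSO full killing control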
[2] = growth inhibition of RCMB18 medulloblastoma cells, cell-based, cisplatin and BGB IC40 combos (AID 1671462); settings: stronger effect = higher value;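 note: cells exposed to compound for four days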
[3] = growth inhibition of CRL1545 osteosarcoma cells, cell-based, cisplatin and BGB IC20 combos (AID 1671464); settings: stronger effect = higher value;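 note: cells exposed to compound for 96 hours before readout; 0% = vehicle DMSO and 100% = high DMSO killing control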
[4] = sensitizers of A549 cells to miR-34 induction, primary screen, imaging, A549 dox-inducible miR-34, nuclei and caspase counts (AID 1347080;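 active = compounds whose cell count with miR-34 switched on is under 0.7 times the count with it off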); settings: A549 miR-34 inducible, Hoechst nuclei count, 48 h
[5] = survival rescue of mitochondrial mutant cells in low glucose, primary screen, MELAS cybrids, Rieske KO mouse fibroblasts, CellTiter-Glo (AID 1508586;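 active = mean z-score across replicates of 1.96 or higher in either the MELAS or the Rieske mutant cell line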;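 note: z relative to plate mean and SD of compound and empty wells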)
[6] = LFS_MB_P medulloblastoma growth inhibition, cell-based, chromothripsis tumors, cisplatin or BGB combos (AID 1671449); settings: LFS_MB_P medulloblastoma cells;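 note: cells exposed for 96 hours; 0% = vehicle DMSO and 100% = killing by high DMSO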
[7] = HDN33 neuroblastoma growth inhibition, cell-based, chromothripsis tumors, cisplatin or BGB combos (AID 1671450); settings: HDN33 neuroblastoma cells, stronger effect = higher value;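 note: cells exposed to compound for four days; 0% = vehicle DMSO and 100% = cell killing by high DMSO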
[8] = ICB984 medulloblastoma cell growth inhibition, synergistic combos for chromothripsis tumors, cisplatin or BGB combos (AID 1671451; call rule not given here;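 note: cells exposed for 96 hours before readout; 0% = vehicle DMSO and 100% = killing by high DMSO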); settings: ICB984 medulloblastoma cells, drug combinations, stronger effect = higher value
[9] = LFS_MB_1R medulloblastoma cell growth inhibition, synergistic combos for chromothripsis tumors, cisplatin or BGB combos (AID 1671452); settings: LFS_MB_1R medulloblastoma cells, stronger effect = higher value;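 note: cells exposed for 96 hours before readout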
[10] = HTB85 osteosarcoma cell growth inhibition, synergistic combos for chromothripsis tumors, BGB or cisplatin IC20 combos (AID 1671453); settings: HTB85 osteosarcoma cells, drug combinations, stronger effect = higher value;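 note: cells exposed for 96 hours before readout; 0% = vehicle DMSO and 100% = high DMSO killing control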
[11] = CRL2098 osteosarcoma cell growth inhibition, synergistic combos for chromothripsis tumors, BGB or cisplatin IC20 combos (AID 1671454); settings: CRL2098 osteosarcoma cells, drug combinations, stronger effect = higher value;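 note: cells exposed for 96 h before readout; 0% = vehicle DMSO and 100% = killing by high DMSO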
[12] = HD-MB03 medulloblastoma cell growth inhibition, synergistic combos for chromothripsis tumors, BGB or cisplatin IC20 combos (AID 1671455; in the data active = inhibition above about 83%;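 note: 0% = vehicle DMSO and 100% = high DMSO as cytotoxic control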); settings: HD-MB03 medulloblastoma cells, stronger effect = higher value
[13] = UWB1.289 ovarian carcinoma cell growth inhibition, synergistic combos for chromothripsis tumors, BGB or cisplatin combos (AID 1671456); settings: UWB1.289 ovarian carcinoma cells, stronger effect = higher value;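 note: cells exposed to compound for four days; 0% = vehicle DMSO and 100% = killing by high DMSO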
[14] = LFS_MB_2R medulloblastoma cell growth inhibition, synergistic combos for chromothripsis tumors, cisplatin combos (AID 1671457); settings: LFS_MB_2R medulloblastoma cells, stronger effect = higher value;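 note: cells exposed to compound for four days before readout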
[15] = MDA-MB-436 breast carcinoma cell growth inhibition, synergistic combos for chromothripsis tumors, BGB or cisplatin combos (AID 1671458; call rule not given here;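 note: cells exposed for 96 hours; 0% = vehicle DMSO and 100% = killing by high DMSO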); settings: MDA-MB-436 breast carcinoma growth inhibition, drug combinations, stronger effect = higher value
[16] = UWB1.289_BRCA1 ovarian cancer growth, cell-based, BGB or cisplatin combinations (AID 1671459); settings: UWB1.289 BRCA1 ovarian carcinoma, drug combinations, stronger effect = higher value
[17] = human astrocyte viability loss, single and combined drugs, cytotoxicity control for chromothriptic childhood tumor combination screen, cell-based, BGB or cisplatin IC20 combos (AID 1671460); settings: Human astrocytes, drug combinations, stronger effect = higher value;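 note: cells exposed to compounds for 96 hours before viability readout; 0% = vehicle and 100% = killing control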
[18] = hESC survival regulators, cell-based (AID 493140; call rule not given here;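 note: cells exposed to compounds for four days before counting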); settings: human embryonic stem cell survival screen; stronger effect = higher value
[19] = liver-stage malaria parasite growth inhibition, primary screen, cell-based, HepG2, luciferase luminescence, HepG2 viability (AID 624349; in the data active = parasite load remaining mostly below about 12%, no sharp cut-off; inactive = mostly above about 10%;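 note: 100% = mean of DMSO negative control wells on the same plate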); settings: P. berghei liver stage in HepG2, luciferase luminescence, concentration not given here; parasite load remaining: stronger effect = lower value; viability: measured here: HepG2 viability without parasites
[20] = cisplatin combination, at 0.5 µM
[21] = measured here: BGB IC40 combination 0.05 uM, at 0.05 µM
[22] = measured here: BGB IC40 combination, at 0.05 µM
[23] = measured here: combination with cisplatin, at 0.5 µM
[24] = measured here: with BGB IC20 combination, at 0.5 µM
[25] = measured here: with cisplatin IC20 combination, at 0.5 µM
[26] = stronger effect = lower value, cell number ratio, induced over uninduced
[27] = measured here: relative caspase fold change +Dox/-Dox
[28] = measured here: total cells with miR-34 induction, stronger effect = lower value
[29] = measured here: total cells without miR-34 induction
[30] = MELAS cybrid survival, CellTiter-Glo 48 h, stronger effect = higher value
[31] = Rieske KO mouse fibroblast survival, CellTiter-Glo 72 h
[32] = measured here: combination with BGB IC40, at 0.05 µM
[33] = measured here: combination with cisplatin, at 5 µM

O=c1[nH]c(=O)n(C2CC(O)C(CO)O2)cc1I (configuration not stated)
inhibition [1, 20]: -7.3%
inhibition ([1]; cisplatin combination, at 5 µM): -44.5%
inhibition [1, 21]: 12.9%
inhibition ([1]; single agent, at 5 µM): -7.11%
inhibition ([2]; at 0.5 µM): -5.93% (inactive)
inhibition ([2]; cisplatin combo, at 5 µM): -28.2%
inhibition [2, 22]: -1.89%
inhibition [2, 23]: -10.4%
inhibition ([2]; single agent, at 5 µM): -39.8%
inhibition ([3]; at 0.5 µM): -56.2% (inactive)
inhibition [3, 24]: -15.6%
inhibition [3, 25]: -76.5%
inhibition ([3]; single agent, at 0.05 µM): 10.9%
inhibition ([3]; single agent, at 5 µM): 6.02%

CC(C)(C#N)c1ccc(N2C(=O)OCc3cnc4ccc(-c5cnc6ccccc6c5)cc4c32)cc1
fold change [4, 26]: 0.956 (inactive)
fold change [4, 27]: 0.673
cell count [4, 28]: 2510
cell count [4, 29]: 2620
z-score [5, 30]: 3.99 (active)
z-score [5, 31]: 2.98
inhibition ([6]; at 0.5 µM, stronger effect = higher value): -21.4% (inactive)
inhibition ([6]; measured here: combination with BGB IC20, at 0.005 µM): -11.2%
inhibition ([6]; measured here: combination with BGB IC40, at 0.005 µM): -17%
inhibition [6, 32]: -37.9%
inhibition ([6]; measured here: combination with cisplatin, at 0.5 µM, stronger effect = higher value): -37.5%
inhibition ([6]; measured here: combination with cisplatin, at 5 µM, stronger effect = higher value): -27.3%
inhibition ([7]; BGB combo, at 5 µM): 20.7%
inhibition ([7]; at 0.5 µM): 3.13% (inactive)
inhibition ([7]; cisplatin combo, at 5 µM): 12.1%
inhibition [7, 24]: 34.2%
inhibition [7, 25]: -10.9%
inhibition ([7]; single agent, at 5 µM): 52.2%
inhibition ([8]; BGB IC20 combo, at 0.005 µM): -18.4%
inhibition ([8]; BGB IC40 combo, at 0.005 µM): -8.9%
inhibition ([8]; BGB IC40 combo, at 0.05 µM): 30.5%
inhibition ([8]; at 0.5 µM): -29.7% (inactive)
inhibition ([8]; cisplatin combo, at 0.05 µM): 28.5%
inhibition ([8]; cisplatin combo, at 0.5 µM): -15.5%
inhibition ([8]; cisplatin combo, at 5 µM): -36.2%
inhibition ([8]; measured here: 5 uM single agent, at 5 µM): -21.9%
inhibition ([9]; at 0.5 µM): -13.4% (inactive)
inhibition [9, 32]: -7.9%
inhibition [9, 23]: -39.8%
inhibition [9, 33]: 24%
inhibition ([10]; at 0.5 µM): 3.37% (inactive)
inhibition ([10]; measured here: with BGB IC20, at 0.5 µM): 2.55%
inhibition ([10]; measured here: with BGB IC20, at 5 µM): 14.5%
inhibition ([10]; measured here: with cisplatin IC20, at 0.5 µM): -23.6%
inhibition ([10]; measured here: with cisplatin IC20, at 5 µM): 28.2%
inhibition ([10]; single agent, at 5 µM): -10.2%
inhibition ([11]; at 0.5 µM): -42.5% (inactive)
inhibition ([11]; measured here: combination with BGB at IC20, at 0.5 µM): -42.2%
inhibition ([11]; measured here: combination with cisplatin at IC20, at 0.5 µM): -56.5%
inhibition ([12]; at 0.5 µM): -11.6% (inactive)
inhibition ([12]; measured here: combo with BGB at IC20, at 0.5 µM): -14.5%
inhibition ([12]; measured here: combo with cisplatin at IC20, at 0.5 µM): -8.16%
inhibition ([13]; at 0.5 µM): 5.6% (inactive)
inhibition ([13]; measured here: inhibition with BGB combination, at 0.05 µM): -17%
inhibition ([13]; measured here: inhibition with cisplatin combination, at 0.05 µM): -6.61%
inhibition ([14]; at 0.5 µM): -11.6% (inactive)
inhibition [14, 23]: -16.8%
inhibition [14, 33]: -39.1%
inhibition ([15]; at 0.5 µM): -25% (inactive)
inhibition ([15]; measured here: BGB combination, at 0.5 µM): -28.5%
inhibition ([15]; measured here: BGB combination, at 5 µM): -0.266%
inhibition ([15]; measured here: cisplatin combination, at 0.5 µM): -29.7%
inhibition ([15]; measured here: cisplatin combination, at 5 µM): -3.36%
inhibition ([16]; BGB combination, concentration series, at 5 µM): 53.9%
inhibition ([16]; at 0.5 µM): 6.07% (inactive)
inhibition ([16]; cisplatin combination, concentration series, at 5 µM): 99.8%
inhibition ([17]; at 0.5 µM): -4.16% (inactive)
inhibition ([17]; measured here: combo with BGB IC20, at 0.5 µM): -12.4%
inhibition ([17]; measured here: combo with cisplatin IC20, at 0.5 µM): -5.44%
inhibition ([1]; at 0.5 µM): -28.9% (inactive)
inhibition [1, 20]: -2.27%
inhibition ([1]; cisplatin combination, at 5 µM): 60.4%
inhibition [1, 21]: -35.6%
inhibition ([1]; single agent, at 5 µM): 4.04%
inhibition ([2]; at 0.5 µM): -2.14% (inactive)
inhibition ([2]; cisplatin combo, at 5 µM): 20.5%
inhibition [2, 22]: -35.7%
inhibition [2, 23]: 7.95%
inhibition ([2]; single agent, at 5 µM): 19.4%
inhibition ([3]; at 0.5 µM): 0.16% (inactive)
inhibition [3, 24]: -15%
inhibition [3, 25]: 5.66%
inhibition ([3]; single agent, at 0.05 µM): -4.01%
inhibition ([3]; single agent, at 5 µM): 26.5%

CCCCC[C@H](O)/C=C/[C@@H]1[C@@H](C/C=C\CCCC(=O)O)[C@@H](O)C[C@H]1O (tested in a mixture with another compound)
survival [18]: 6.75 (inactive)
parasite load remaining [19]: 74.8% (inactive) and 88.7% (inactive)
viability [19]: 111% and 88.8%
fold change [4, 26]: 0.919 (inactive)
fold change [4, 27]: 1.17
cell count [4, 28]: 8520
cell count [4, 29]: 9270
z-score [5, 30]: -0.0339 (inactive)
z-score [5, 31]: -1.21
